For 3 molecules, Kd results are on record in article PMC5540273 (PLoS ONE, 2017).
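Further: kd values determined as follow-up on hits from a single-replicate KINOMEscan panel screen.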

This assay deals with DDR1.
As for `Cc1ccc(NC(=O)c2cccc(C#N)c2)cc1-c1ccc(C(=O)Nc2ccncc2)cc1` [GSK1398463], the dissociation constant (Kd) came out at 0.022 µM. Molecule `COc1ccc(NC(=O)Nc2ccc(C)c(-c3ccc(C(=O)Nc4ccncc4)cc3)c2)cc1` [GSK1398475] yielded a Kd of 0.86 µM. The molecule `Cn1ccc2ncnc(Oc3ccc(NC(=O)Nc4cccnc4)c(Cl)c3)c21` yielded a Kd of 0.057 µM.

A word on the Kd: it is the constant that tells how readily two partners part at equilibrium. A higher Kd goes with lower affinity.
